# DT40 TDP1 CPT = DT40-hTDP1 cell growth loss with CPT; chicken DT40 Tdp1-/-;hTDP1 cells + 20 nM CPT, ATP luminescence, 48 h; Potency, µM (top dose mostly 46.2 µM), actives largely listed as inhibitors; 12% of 420,000 active; AID 686979; further: nearly all actives have a fitted effect of over 55% in size
#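 Cell growth measured by CellTiter-Glo luminescence after a minimum 48 h, 37 C compound exposure with 20 nM CPT in Tdp1-knockout DT40 cells stably expressing hTDP1, seeded 400/well; qHTS titration format.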
# IL-1B inflam inh = inhibitors of inflammasome signaling (IL-1 beta secretion) | activity change, % at 57.5 µM | 4.7% of 360,000 active | THP-1 LPS/ATP IL-1B secretion, AlphaLISA, 16 h; active compounds read low; in the data active means activity change below about -50%; inconclusive means mostly about -30% to -49%
#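 Secreted IL-1B measured by AlphaLISA bead assay after 16 h compound exposure of THP-1 cells; compounds (final up to 57.5 uM) added 1 h before LPS (250 ng/mL) and ATP (1.25 mM) stimulation; lower signal means less secretion.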
# LDHA inh = blocks human lactate dehydrogenase A; P00338; AID 1347041; activity change, % (values are at about 110 or 230 µM); 0.15% of 480,000 active; purified LDHA, NADH/diaphorase-resazurin fluorescence; active compounds read low; in the data active means activity change below about -30%; inconclusive means mostly about -25% to -30%
#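 Human LDH5 at 2 nM final in Tris HCl pH 7.4 with 0.06 mM NADH and 0.2 mM pyruvate, reacted 5 minutes at room temperature. Remaining NADH coupled via diaphorase/resazurin; resorufin fluorescence read at 0 and 20 minutes, normalized to enzyme-free and DMSO wells.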
# Gal4-VP16 FLuc = counter-screen for ROR gamma inhibitors: Gal4-VP16 reporter | Drosophila S2 Gal4-VP16 UAS-luciferase, luminescence, 20 h | Potency, µM (titrated, usually from 53.6 µM), actives largely listed as inhibitors | 3.5% of 310,000 active | AID 2546;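 further: Gal4-VP16 expression switched on by copper sulfate through the metallothionein promoter; nearly all actives have a fitted effect of over 50% in size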
# DT40 TDP1 no CPT = qHTS for Inhibitors of human tyrosyl-DNA phosphodiesterase 1 (TDP1): qHTS in cells in absence of CPT; DT40 Tdp1-/- hTDP1 cells, no CPT, ATP luminescence, 48 h; Potency, µM (doses to about 46.2 µM), most hits filed as inhibitors; 15% of 420,000 active; AID 686978, 2013; further: nearly all actives have a fitted effect of over 55% in size
#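 Camptothecin absent (DMSO only). Human TDP1-complemented DT40 knockout cells, 400 cells/well, 37 °C for minimum 48 hr; ATP measured via CellTiter-Glo, 30 min dark incubation, luminescence.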
# RORg inh = blocks mouse ROR gamma transcriptional activity; 5.4% of 310,000 active; P51450; AID 2551; Drosophila S2 Gal4-RORgamma UAS-luciferase reporter, 20 h; Potency, µM (highest dose often 53.6 µM), most hits filed as inhibitors; further: nearly all actives have a fitted effect of over 60% in size
# Target sequence (P51450 whole entry, looked up, the tested form may be a part): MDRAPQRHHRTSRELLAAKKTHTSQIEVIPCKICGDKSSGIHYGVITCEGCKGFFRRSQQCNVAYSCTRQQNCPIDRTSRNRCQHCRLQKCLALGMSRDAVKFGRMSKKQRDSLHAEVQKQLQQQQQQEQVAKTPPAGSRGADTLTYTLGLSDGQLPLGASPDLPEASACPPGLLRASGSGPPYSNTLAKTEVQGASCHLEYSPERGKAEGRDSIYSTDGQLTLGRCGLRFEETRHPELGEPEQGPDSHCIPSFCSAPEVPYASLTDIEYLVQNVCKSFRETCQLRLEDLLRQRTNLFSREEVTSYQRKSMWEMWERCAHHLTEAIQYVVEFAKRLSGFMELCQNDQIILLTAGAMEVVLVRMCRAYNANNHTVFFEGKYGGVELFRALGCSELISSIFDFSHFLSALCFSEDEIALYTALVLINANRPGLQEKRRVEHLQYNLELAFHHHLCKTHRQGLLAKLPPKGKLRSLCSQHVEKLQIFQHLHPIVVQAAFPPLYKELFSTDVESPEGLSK
#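 Drosophila S2 cells stably expressing Gal4-DBD/mouse RORγ fusion under metallothionein promoter plus UAS-luciferase; compound 1 h, then 700 uM CuSO4 induction for 20 h at ambient temperature; inhibition read as reduced luminescence.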
# Hits are given with their value; i = inactive; ? = inconclusive; nt = no result given; ! = not confirmed by another sample; [ ] = dose if it differs, or a comment. Hits are enriched below; roughly 18% of the tested compounds scored in any of these assays. Unless noted, the call rests on the fitted dose curve; in most records, active means well fitted curve in the direction sought with a large enough effect; inconclusive means small, poorly fitted or top-dose-only effect, or another doubt; inactive means no such curve, though single readings can be large; an effect the other way counts as inactive or inconclusive.
SMILES,DT40 TDP1 CPT,IL-1B inflam inh,LDHA inh,Gal4-VP16 FLuc,DT40 TDP1 no CPT,RORg inh
COc1cc2nc(NCCC(C)C)n3nc(-c4ccccc4)nc3c2cc1OC,?,nt,i,nt,?,nt
Cc1ccc(NCC(=O)Nc2cc(Cl)ccc2-n2cncn2)cc1F,nt,nt,i,nt,nt,nt
CC(=O)N1CCc2nc3sc(C(=O)Nc4cccc(F)c4)c(N)c3c(C(F)(F)F)c2C1,nt,nt,i,nt,nt,nt
CC(NC(=O)c1ccc(S(=O)(=O)C(F)F)cc1)c1ccccc1 (stereo unspecified),?,i,i,i,?,i
COc1ccc(OC)c(C(=O)c2ccc(C(=O)Nc3ccc4ccccc4c3)cc2)c1,20.6µM,i,i,i,18.4µM,?
O=C1CCC(C(=O)Nc2cccc(S(=O)(=O)Nc3ccccc3F)c2)=NN1,18µM,i,i,nt,13µM,nt
CC(=O)Nc1ccc(NC(=O)C(C)OC(=O)/C=C/c2cn(-c3ccccc3)nc2-c2cccnc2)cc1 (stereo unspecified),?,?,i,?,21µM,13µM
O=C(c1ccc(CS(=O)(=O)c2ccc(Br)cc2)o1)N1CCN(c2ccc(F)cc2)CC1,?,i,i,i,23µM,i
CC1CCN(S(=O)(=O)c2ccc(NC(=O)Cn3nnc(-c4ccccc4)n3)cc2)CC1,?,i,i,?,?,i
CCOC(=O)[C@]12CCCC=C1N(Cc1ccco1)C(=O)[C@H](CC(=O)NCc1cccc(C(F)(F)F)c1)C2,?,i,i,nt,18.4µM,nt
COc1ccc(NCc2ccc([N+](=O)[O-])s2)cc1,?,-71,i,?,21µM,i
Cc1c(CC(=O)N2CCCC2)c(=O)oc2c(C)c(O)ccc12,nt,nt,i,nt,nt,nt
COc1cc(OC)cc(C(=O)Nc2ccc3oc(=O)ccc3c2)c1,nt,nt,i,nt,nt,nt
O=C(Cn1ccc2cc(S(=O)(=O)N3CCCC3)ccc21)NCCc1ccccc1,?,i,i,i,23µM,i
COc1ccc(C(=O)CSc2nnc(CCc3ccccc3)n2-c2ccccc2)cc1,16.4µM,i,i,?,14.6µM,15.8µM
O=C(Nc1ccc(F)c(F)c1)c1ccc(F)c(S(=O)(=O)N2CCC3(CC2)OCCO3)c1,16µM,-60,i,?,13µM,i
COc1ccc2oc(-c3ccc(C)c(NC(=O)c4ccc5c(c4)OCCO5)c3)nc2c1,?,nt,i,nt,16.4µM,nt
CCN(CC)S(=O)(=O)c1ccc(-c2nnc(SCC(=O)N3c4ccccc4CC3C)o2)cc1 (stereo unspecified),21µM,i,i,?,21µM,i
COc1ccc(N2CCN(CCCNC(=O)c3nnc(Cc4ccc(F)cc4)o3)CC2)cc1,16µM,nt,i,nt,?,nt
O=C(NCC(c1cccnc1)N1CCN(Cc2ccccc2)CC1)C(=O)Nc1cccc(F)c1 (stereo unspecified),25.9µM,nt,i,nt,23.1µM,nt
CCOC(=O)C(C(=O)Nc1nc2ccccc2s1)C1CCCCC1 (stereo unspecified),?,i,i,i,i,5µM
Cc1ccc(C(=O)Nc2ccc(C(C)C)cc2)c(Cl)c1,nt,nt,i,nt,nt,nt
COc1cccc(N2C(=O)c3ccccc3NC2c2cn(C)c(=O)n(C)c2=O)c1 (stereo unspecified),nt,nt,i,nt,nt,nt
Cc1ccc2ccc(C(Nc3ccccn3)c3ccccc3)c(O)c2n1 (stereo unspecified),23µM,i,i,4.5µM,18µM,5µM
CC(=O)N1CCN(c2ccc(NC(=O)c3ccccc3C)cc2)CC1,i,i,i,i,i,i
SMILES,DT40 TDP1 CPT,IL-1B inflam inh,LDHA inh,Gal4-VP16 FLuc,DT40 TDP1 no CPT,RORg inh
CCOc1ccc2nc(N3CCN(C(=O)c4ccco4)CC3)sc2c1,?,nt,i,nt,18.4µM,nt
C=CCn1c(N2CCN(c3cccc(Cl)c3)CC2)nc2c1c(=O)[nH]c(=O)n2C,nt,nt,i,nt,nt,nt
CC(C)C[C@H](NC(=O)c1nc[nH]c1C(=O)NCc1ccccc1)C(=O)OC(C)(C)C,?,i,i,10µM,?,4.47µM
Cc1cccc(NC(=O)c2cc([N+](=O)[O-])ccc2N2CCOCC2)c1C,i,i,i,nt,i,nt
CC(NC(=O)COc1ccccc1C#N)C12CC3CC(CC(C3)C1)C2 (stereo unspecified),nt,nt,i,nt,nt,nt
COc1ccc(NC(=O)N(Cc2cccnc2)Cc2ccccc2Cl)c(OC)c1,18.4µM,i,i,nt,?,nt
